IP6K1 inh = Primary qHTS assay for small molecule inhibitors of Inositol hexaphosphate kinase 1 (IP6K1) | IP6K1 kinase, ADP-Glo luminescence, 2 h; active compounds read low | activity change, % (series mostly up to about 58 µM) | hit rate 0.81% among 140,000 | AID 1645851, 2021 | Inositol hexakisphosphate kinase 1 (Homo sapiens), Q92551; in the data active means activity change below about -25%
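ADP-Glo luminescence measures ADP made by human IP6K1 during a 2 h RT reaction with ATP/IP6 (mix at 1.3 mM/130 uM); top library doses 57.5 and 19.1 uM final.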
GPT2 inh = Primary qHTS assay for inhibitors of Glutamate pyruvate transaminase 2 (GPT2) | Recombinant GPT2, coupled pyruvate oxidase/HRP Amplex Red fluorescence | Potency, µM (doses to about 57.7 µM), actives largely listed as inhibitors | hit rate 0.25% among 100,000 | AID 1671188, 2021; active means well fitted inhibition curve with a large enough effect; inconclusive means small, poorly fitted or top-dose-only effect; further: nearly all actives have a fitted effect of over 60% in size
Target sequence (Q8TD30 whole entry, looked up): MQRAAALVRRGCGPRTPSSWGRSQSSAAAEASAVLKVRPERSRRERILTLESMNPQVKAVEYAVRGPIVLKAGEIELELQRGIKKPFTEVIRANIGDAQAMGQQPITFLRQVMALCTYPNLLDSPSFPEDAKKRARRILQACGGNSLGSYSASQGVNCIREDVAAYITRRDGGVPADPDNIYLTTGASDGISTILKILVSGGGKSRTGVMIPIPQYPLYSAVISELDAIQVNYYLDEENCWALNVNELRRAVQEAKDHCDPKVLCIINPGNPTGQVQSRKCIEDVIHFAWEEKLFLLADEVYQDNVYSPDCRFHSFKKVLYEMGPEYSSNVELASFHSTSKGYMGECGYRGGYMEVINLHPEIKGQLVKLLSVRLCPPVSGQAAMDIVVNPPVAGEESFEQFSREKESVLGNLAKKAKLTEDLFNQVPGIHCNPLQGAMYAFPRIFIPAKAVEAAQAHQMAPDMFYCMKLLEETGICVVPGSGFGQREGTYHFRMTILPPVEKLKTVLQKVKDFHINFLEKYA
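Inhibition is scored from Amplex Red fluorescence generated when pyruvate oxidase and HRP act on pyruvate released by GPT2. Reactions contain 10ng/uL enzyme, 250uM a-KG and 2mM L-alanine and run 30 min at room temperature.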
Large screens that a line does not name were inactive; ! = repeats disagree. Rows were chosen to be rich in hits. Some 0.82% of all compounds tested hit in one or more screens of this group.

CS(=O)(=O)N1C[C@H]2CCN(Cc3c(F)cccc3Cl)C[C@H]21	none
CCc1nc2nc(C)cc(Nc3cc(C)ccc3C)n2n1	none (no result: GPT2 inh)
O=C1CN([S+](=O)([O-])c2ccc(F)cc2)CC(O)CN1Cc1ccc(Cl)cc1 (configuration not stated)	none (no result: GPT2 inh)
CN(C)CCCOc1nn(Cc2ccccc2)c2ccccc12	GPT2 inh 1.3µM!
CN1CC(=O)N(C2CCCNC2)Cc2c1ncnc2N1CCN(Cc2ccccc2)CC1 (configuration not stated)	none
CCOc1ccc(NC(=O)c2c(NCc3cc(OC)c(OC)cc3OC)sc3c2CCCC3)cc1	IP6K1 inh -30 (no result: GPT2 inh)
C[C@](N)(Cc1ccc(O)c(O)c1)C(=O)O	GPT2 inh 7.9µM
COc1ccccc1N1CCN(CCC(=O)N(C)Cc2ccccc2)CC1=O	none
O=C(c1nnc(CNc2ccc(F)cc2)n1-c1ccccc1)N1CCC[C@@H]1C(c1ccccc1)c1ccccc1	none
CC(C)N1[N]C(=C2C=c3cc(O)ccc3=N2)c2c(N)ncnc21	GPT2 inh 0.61µM (no result: IP6K1 inh)
COC(=O)[C@@H]1Cc2c([nH]c3ccccc23)[C@H]2C[C@@H](NCCNC(C)=O)C[C@@H](c3ccc(-c4ccccc4)cc3)N21	none
COc1cncc(N2C[C@@H]3[C@H](C2)N(CCOc2ccccc2)C(=O)C(C)(C)[S+]3(=O)[O-])c1	GPT2 inh 10µM
COc1cccc(COC2CN(CCc3ccccc3)C(=O)CN(C(=O)CN3CCOC3=O)C2)c1 (configuration not stated)	none
C#CCOc1c(Br)cc(C2C(C(=O)OC)=C(C)NC3=C2C(=O)c2ccccc23)cc1OCC (configuration not stated)	none (no result: GPT2 inh)
CN(C)Cc1c(C(=O)NCCOc2ccc(C(=O)NO)cc2)oc2ccccc12	GPT2 inh 31µM!
O=c1c(O)c(-c2ccc(O)cc2)oc2cc(O)cc(O)c12	GPT2 inh 24µM (no result: IP6K1 inh)
Cc1noc(C2CC3(CCN(C(=O)CC4CCCC4)CC3)CN2C)n1 (configuration not stated)	none
CC(C)NC[C@H](O)c1ccc(O)c(O)c1	GPT2 inh 3.5µM! (no result: IP6K1 inh)
COc1ccc(C(c2c(C)n(C)n(-c3ccccc3)c2=O)c2c(C)n(C)n(-c3ccccc3)c2=O)cc1O	none (no result: GPT2 inh)
O=C(N1CCN(C/C=C/c2ccccc2)CC1)C12CNCC1CNC2 (configuration not stated)	none
CCCN1C(=O)Cc2ccccc2C1C(=O)NCc1ccc(F)cc1F (configuration not stated)	none
Cc1cccc(CN2C(=O)c3ccccc3Sc3ccc(C(=O)NCc4ccco4)cc32)c1	none (no result: GPT2 inh)
CCCOc1ccc(C(=O)Nc2c(C(=O)c3ccc(C)cc3)oc3ccccc23)cc1	none (no result: GPT2 inh)
CCOC(=O)c1cnc2ccc(C(=O)OC)cc2c1Nc1ccc(N2CCOCC2)cc1	none (no result: GPT2 inh)
O=c1cc(-c2ccccc2)oc2cc(O)cc(O)c12	none (no result: IP6K1 inh)
CC(C)c1ccc(NC(=O)C(NS(=O)(=O)c2ccc3c(c2)CCC(=O)N3)c2ccccc2)cc1 (configuration not stated)	none (no result: GPT2 inh)
CO[C@H]1C=CC=C(C)C(=O)NC2=CC(=O)C(NCCN(C)C)=C(C[C@@H](C)C[C@H](OC)[C@@H](O)[C@@H](C)C=C(C)[C@@H]1OC(N)=O)C2=O	GPT2 inh 31µM (no result: IP6K1 inh)
CN1CCN(C(=O)c2nc3sccn3c2-c2ccccc2)CC1	none
CCOC(=O)Nc1ccc(NCc2ccc(F)cc2)nc1N	GPT2 inh 10µM!
CCOc1ccc(C(c2c(C)[nH]n(-c3ccccc3)c2=O)c2c(C)[nH]n(-c3ccccc3)c2=O)cc1OC	IP6K1 inh -30 (no result: GPT2 inh)
O=C1NCCC[C@@H]1NC(=O)[C@H]1CN(C(=O)c2cccc(F)c2)CCN1S(=O)(=O)c1ccc(F)cc1	none
CCOC(=O)c1cccc(NS(=O)(=O)c2ccc(-c3coc(C)n3)cc2)c1	none (no result: GPT2 inh)
COc1ccc(N2CCN(S(=O)(=O)CCNC(=O)Cc3ccc(-c4ccccc4)cc3)CC2)cc1	IP6K1 inh -27 (no result: GPT2 inh)
COc1cccc(CN(C)Cc2ccccc2C(F)(F)F)c1	none
Cc1ccc(S(=O)(=O)c2nc(-c3ccco3)oc2SCC(=O)c2ccc(Cl)cc2)cc1	none (no result: GPT2 inh)
O=C(CCc1c[nH]c2ccccc12)N1C[C@@H](CO)[C@H](c2ccccn2)C1	none
CCNc1ncc(C(=O)N2CCCC(Nc3ccc(OC)cc3)C2)cn1 (configuration not stated)	none
CNC(=O)c1cc(C2CC2)nc2onc(C3CCN(C(=O)C4CCCC4)C3)c12 (configuration not stated)	none (no result: GPT2 inh)
CC1(C)CCC2=C(O1)c1ccccc1C(=O)C2=O	GPT2 inh 3.4µM! (no result: IP6K1 inh)
COc1ccccc1Nc1ccnc(N2CCC(C(=O)NC(C)C)CC2)n1	none
C[C@@H]1CC[C@@]2(OC1)O[C@H]1C[C@H]3[C@@H]4CC[C@H]5C[C@@H](O)CC[C@]5(C)[C@H]4CC(=O)[C@]3(C)[C@H]1[C@@H]2C	GPT2 inh 2.2µM
COCC(=O)Nc1ccc(-c2c(C(C)C)nn(-c3cccc(F)c3)c2OC(C)=O)cc1	GPT2 inh inconclusive
Cc1ccc(C2Cn3nnc(-c4noc(-c5ccccn5)n4)c3CO2)cc1 (configuration not stated)	none
COc1cccc(CCC(=O)Nc2ccc3ncnc(N4CCCC4)c3c2)c1	none
c1ccc(C2=NOC3(CCN(C4CCCCC4)CC3)C2)cc1	none
CC(=O)NCCc1nc2ccccc2n1CCCCOc1ccc(Cl)cc1	none (no result: GPT2 inh)
Fc1ccc(C(c2ccc(F)cc2)N2CCN(CC=Cc3ccccc3)CC2)cc1	GPT2 inh 4.3µM (no result: IP6K1 inh)
CC(=O)Oc1c(-c2ccc(NC(=O)c3ccco3)cc2)c(-c2cccc(F)c2)nn1-c1ccc(C)cc1	GPT2 inh 28µM
CN(C)c1ccc(NC(=S)N[C@H]2CO[C@H]3[C@@H]2OC[C@H]3OC(=O)Nc2cccc3ccccc23)cc1	GPT2 inh 8.9µM
CCCn1ncc(N2CCC(C(=O)N(CCc3ccncc3)CC3CCCO3)CC2)cc1=O (configuration not stated)	none
COc1cccc(-c2nn(-c3ccccc3)c(OC(C)=O)c2-c2ccc(NC(=O)C3CCCC3)cc2)c1	GPT2 inh 7.1µM
O=C(c1cccs1)N1CC(c2noc(C3CCCN3CC3CC3)n2)C1 (configuration not stated)	none
CCOC(=O)c1ccc(NC(=O)c2c(NCc3cc(OC)c(OC)cc3OC)sc3c2CCCC3)cc1	none (no result: GPT2 inh)
Nc1cc(C(F)(F)F)ccc1S	GPT2 inh 28µM
COc1ccc(-c2csc3ncnc(Nc4ccccc4)c23)cc1	none (no result: GPT2 inh)
CCN(CC)CCCNC(=O)c1ccc2c(c1)NC(=O)C(CS(=O)(=O)Cc1ccc(F)cc1Cl)N2 (configuration not stated)	none (no result: GPT2 inh)
CCOC(=O)c1cc(S(=O)(=O)NCc2ccc(F)cc2)[nH]n1	none (no result: GPT2 inh)
O=C(O)Cc1cccc(OCCCN(Cc2cccc(C(F)(F)F)c2Cl)CC(c2ccccc2)c2ccccc2)c1	GPT2 inh 24µM (no result: IP6K1 inh)
Cc1ccc(Cl)cc1-n1ncc2c(NCCc3ccccc3)ncnc21	none (no result: GPT2 inh)
CC(=O)Oc1c(-c2ccc(NC(=O)c3ccco3)cc2)c(-c2cccc(C)c2)nn1-c1ccc(F)cc1	GPT2 inh 25µM
COc1ccc(C(=O)N2CCC3(CC2)OC(=O)N(Cc2cccnc2)C3(C)c2ccccc2)cn1 (configuration not stated)	none
C[C@H]1CC[C@@]2(OC1)O[C@H]1CC3C4CC[C@H]5C[C@@H](O)CC[C@]5(C)C4=CC(=O)[C@]3(C)[C@H]1[C@@H]2C (some centres not stated)	none
